# Laboratory results published in PubChem BioAssay (NCI).
# This is part of a sample that, as a whole, favours compounds with a hit. Of some 79,000 tested, about 15% had one in any assay. A number with no mark means an inactive call. Active and inactive are the calls of the source. No stated cut-off is given here; in the data, active means growth inhibition above about 70%; inactive means the rest.
# Assays:
# [1] = NCI Yeast Anticancer Drug Screen. Data for the rad52 strain (AID 147);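 further: 0% = growth of vehicle-treated control cultures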; settings: S. cerevisiae rad52 mutant growth inhibition, stronger effect = higher value
# Procedure, shortened: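 Measured: yeast growth inhibition. System: strain with a defined DNA damage repair alteration. Reference: vehicle-treated control cultures.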
# [2] = NCI Yeast Anticancer Drug Screen. Data for the wt1 strain (AID 149);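 further: 0% = growth of vehicle-treated wt1 cultures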; settings: S. cerevisiae wt1 strain (SPY 50644) growth inhibition, stronger effect = higher value
# Procedure, shortened: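 Compounds are added to wt1 yeast cultures. Growth is then measured. Inhibition is expressed relative to vehicle-treated controls.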
# [3] = NCI Yeast Anticancer Drug Screen. Data for the rad50EPP+ strain (AID 151);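 further: 0% = growth of vehicle-treated control cultures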; settings: S. cerevisiae rad50 mutant strain, stronger effect = higher value
# Procedure, shortened: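 One strain with a rad50 alteration (rad50EPP+) was compound-treated, its growth then compared to that of vehicle controls.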
# [4] = NCI Yeast Anticancer Drug Screen. Data for the mgt1 strain (AID 153); settings: S. cerevisiae mgt1 mutant growth inhibition, stronger effect = higher value
# Procedure, shortened: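 After exposure of the mgt1 yeast mutant to compound, growth was measured and reported as inhibition compared with vehicle controls.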
# [5] = NCI Yeast Anticancer Drug Screen. Data for the rad50 strain (AID 155);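 further: 0% = growth of vehicle-only cultures of the same strain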; settings: S. cerevisiae rad50 strain growth inhibition, stronger effect = higher value
# Procedure, shortened: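 Inhibition values express reduced yeast growth in compound-treated cultures relative to vehicle-treated controls.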
# [6] = NCI Yeast Anticancer Drug Screen. Data for the mec2-1 strain (AID 157); settings: S. cerevisiae mec2-1 strain, stronger effect = higher value
# Procedure, shortened: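 Test agents were screened against the mec2-1 yeast strain, with defined DNA repair or cell cycle alteration. Growth was scored as inhibition against vehicle-only controls.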
# [7] = NCI Yeast Anticancer Drug Screen. Data for the rad14 strain (AID 159);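 further: 0% = growth of vehicle-treated control cultures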; settings: S. cerevisiae rad14 strain growth inhibition, stronger effect = higher value
# Procedure, shortened: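 A mutant yeast strain defective in DNA damage repair is treated with compound; inhibition of its growth is scored against untreated, vehicle-exposed cultures.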
# [8] = NCI Yeast Anticancer Drug Screen. Data for the sgs1 mgt1 strain (AID 161);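 further: 0% = growth of cultures given vehicle only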; settings: S. cerevisiae sgs1 mgt1 strain, stronger effect = higher value
# Procedure, shortened: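 Mutant yeast exposed to compound; growth scored against vehicle-only wells.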
# [9] = NCI Yeast Anticancer Drug Screen. Data for the CLN2oe strain (AID 163);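 further: 0% = growth of vehicle-only control cultures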; settings: S. cerevisiae CLN2oe strain, stronger effect = higher value
# Procedure, shortened: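 Here, growth inhibition in a cell-cycle-altered yeast strain after compound exposure was quantified against vehicle control growth.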
# [10] = NCI Yeast Anticancer Drug Screen. Data for the cln2 rad14 strain (AID 165);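 further: 0% = growth equal to vehicle treated cultures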; settings: S. cerevisiae cln2 rad14 strain, stronger effect = higher value
# Procedure, shortened: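 Growth of compound-exposed yeast (cln2 rad14 genotype) measured and expressed as inhibition relative to vehicle.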
# [11] = NCI Yeast Anticancer Drug Screen. Data for the bub3 strain (AID 167); settings: S. cerevisiae bub3 mutant strain, stronger effect = higher value
# Procedure, shortened: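 Steps: expose the mutant yeast strain to compound; grow alongside vehicle-treated cultures; measure growth; express inhibition against the vehicle cultures.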
# [12] = NCI Yeast Anticancer Drug Screen. Data for the wt2 strain (AID 169);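 further: 0% = growth of vehicle-treated yeast cultures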; settings: S. cerevisiae wt2 strain growth inhibition, stronger effect = higher value
# Procedure, shortened: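 Genetically defined yeast strains from a DNA-repair/cell-cycle panel were used. Compound-exposed yeast growth was measured, and the inhibition was calculated relative to vehicle treatment.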
# [13] = NCI Yeast Anticancer Drug Screen. Data for the mlh1 strain (AID 171);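 further: 0% = growth of vehicle-treated control cultures of the same strain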; settings: S. cerevisiae mlh1 strain growth inhibition, stronger effect = higher value
# Procedure, shortened: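 Here the genetically defined yeast mutant is grown with each compound, and the extent to which its growth falls below that of vehicle-exposed cells is reported.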
# [14] = NCI Yeast Anticancer Drug Screen. Data for the sgs1 strain (AID 173);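 further: 0% = growth of vehicle-only control cultures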; settings: S. cerevisiae sgs1 mutant, stronger effect = higher value
# Procedure, shortened: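 Relative growth inhibition, referenced to vehicle, was determined in a yeast strain with a defined alteration affecting DNA damage repair or cell cycle control after compound exposure.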
# [15] = NCI Yeast Anticancer Drug Screen. Data for the mlh1 rad18 strain (AID 175); settings: S. cerevisiae mlh1 rad18 strain growth inhibition, stronger effect = higher value
# Procedure, shortened: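 In this whole-cell yeast screen, a strain with altered DNA damage repair is challenged with compound, and its growth is measured against matched vehicle-treated controls.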
# [16] = NCI Yeast Anticancer Drug Screen. Data for the rad18 strain (AID 177); settings: S. cerevisiae rad18 mutant growth inhibition, stronger effect = higher value
# Procedure, shortened: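 Screen uses a yeast strain with a defined lesion in DNA damage repair; compound effect is read as loss of growth compared to untreated vehicle cultures.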
# [17] = at 5.0 µM (retest, dose inferred, filed as 0.5)
# [18] = at 50.0 µM (retest, dose inferred, filed as 5.0)
compound,measurement,setting,value
O=C(NCCCNCCCNC(=O)c1cc(-c2ccccc2)nc2ccccc12)c1cc(-c2ccccc2)nc2ccccc12,growth inhibition,[1]; at 1.2 µM,-4%
same,growth inhibition,[1]; at 3.7 µM,-2%
same,growth inhibition,[1]; at 11.0 µM,-4%
same,growth inhibition,[1]; at 33.0 µM,6%
same,growth inhibition,[1]; at 100.0 µM,11%
same,growth inhibition,[2]; at 1.2 µM,-1%
same,growth inhibition,[2]; at 3.7 µM,-1%
same,growth inhibition,[2]; at 11.0 µM,-3%
same,growth inhibition,[2]; at 33.0 µM,-2%
same,growth inhibition,[2]; at 100.0 µM,-5%
same,growth inhibition,[3]; at 1.2 µM,-1%
same,growth inhibition,[3]; at 3.7 µM,5%
same,growth inhibition,[3]; at 11.0 µM,14%
same,growth inhibition,[3]; at 33.0 µM,24%
same,growth inhibition,[3]; at 100.0 µM,19%
same,growth inhibition,[4]; at 1.2 µM,-2%
same,growth inhibition,[4]; at 3.7 µM,-1%
same,growth inhibition,[4]; at 11.0 µM,-3%
same,growth inhibition,[4]; at 33.0 µM,20%
same,growth inhibition,[4]; at 100.0 µM,61%
same,growth inhibition,[5]; at 1.2 µM,-3%
same,growth inhibition,[5]; at 3.7 µM,-2%
same,growth inhibition,[5]; [17],-13%
same,growth inhibition,[5]; at 11.0 µM,-4%
same,growth inhibition,[5]; at 33.0 µM,27%
same,growth inhibition,[5]; [18],54%
same,growth inhibition,[5]; at 50.0 µM,37.3%
same,growth inhibition,[5]; at 100.0 µM,51%
same,growth inhibition,[6]; at 1.2 µM,-2%
same,growth inhibition,[6]; at 3.7 µM,-4%
same,growth inhibition,[6]; [17],-11%
same,growth inhibition,[6]; at 11.0 µM,-5%
same,growth inhibition,[6]; at 33.0 µM,10%
same,growth inhibition,[6]; [18],19%
same,growth inhibition,[6]; at 50.0 µM,37.7%
same,growth inhibition,[6]; at 100.0 µM,47%
same,growth inhibition,[7]; at 1.2 µM,-1%
same,growth inhibition,[7]; at 3.7 µM,-1%
same,growth inhibition,[7]; at 11.0 µM,4%
same,growth inhibition,[7]; at 33.0 µM,58%
same,growth inhibition,[7]; at 100.0 µM,82% (active)
same,growth inhibition,[8]; [17],0%
same,growth inhibition,[8]; [18],-8%
same,growth inhibition,[8]; at 50.0 µM,56.2%
same,growth inhibition,[9]; at 1.2 µM,-3%
same,growth inhibition,[9]; at 3.7 µM,-1%
same,growth inhibition,[9]; at 11.0 µM,-4%
same,growth inhibition,[9]; at 33.0 µM,14%
same,growth inhibition,[9]; at 100.0 µM,24%
same,growth inhibition,[10]; [17],40%
same,growth inhibition,[10]; [18],42%
same,growth inhibition,[10]; at 50.0 µM,37.8%
same,growth inhibition,[11]; at 1.2 µM,-3%
same,growth inhibition,[11]; at 3.7 µM,-1%
same,growth inhibition,[11]; [17],3%
same,growth inhibition,[11]; at 11.0 µM,-1%
same,growth inhibition,[11]; at 33.0 µM,11%
same,growth inhibition,[11]; [18],58%
same,growth inhibition,[11]; at 50.0 µM,64.1%
same,growth inhibition,[11]; at 100.0 µM,44%
same,growth inhibition,[12]; at 1.2 µM,-3%
same,growth inhibition,[12]; at 3.7 µM,-4%
same,growth inhibition,[12]; at 11.0 µM,-4%
same,growth inhibition,[12]; at 33.0 µM,1%
same,growth inhibition,[12]; at 100.0 µM,11%
same,growth inhibition,[13]; at 1.2 µM,-4%
same,growth inhibition,[13]; at 3.7 µM,-1%
same,growth inhibition,[13]; at 11.0 µM,-1%
same,growth inhibition,[13]; at 33.0 µM,16%
same,growth inhibition,[13]; at 100.0 µM,46%
same,growth inhibition,[14]; at 1.2 µM,-3%
same,growth inhibition,[14]; at 3.7 µM,-2%
same,growth inhibition,[14]; at 11.0 µM,-1%
same,growth inhibition,[14]; at 33.0 µM,7%
same,growth inhibition,[14]; at 100.0 µM,11%
same,growth inhibition,[15]; [17],17%
same,growth inhibition,[15]; [18],78% (active)
same,growth inhibition,[15]; at 50.0 µM,89.4% (active)
same,growth inhibition,[16]; at 1.2 µM,-4%
same,growth inhibition,[16]; at 3.7 µM,-3%
same,growth inhibition,[16]; at 11.0 µM,-4%
same,growth inhibition,[16]; at 33.0 µM,13%
same,growth inhibition,[16]; at 100.0 µM,34%
